Rows were chosen to be rich in hits. Some 21% of all compounds tested hit in one or more screens of this group.
MRP-1 activ = activators of MRP-1 | H69AR cells + doxorubicin, viability rescue, CellTiter-Glo | viability increase, % at 10 µM | 0.61% of 140,000 active;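 active means viability gain under doxorubicin at or above a set limit, the compound median plus 3 SD, cut at about 4.7% in these data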;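 further: MRP-1 overexpressing cells given doxorubicin 25 µM after compound pretreatment; 18-22 h compound pretreatment then 72 h with doxorubicin before readout; 0% = doxorubicin-only wells and 100% = vehicle-treated cells without doxorubicin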
CYP2C19 act = cytochrome P450 2C19 (human) activation; recombinant CYP2C19, luciferin-H EGE luminescence; stronger effect = higher value; 0 = fully inhibited enzyme, 1 = untreated enzyme; activation factor at 5 µM; 96,000 tested, under 10 active; AID 1025;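 active means activation factor of at least 2 at 5 µM in the primary screen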;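 further: 0 = wells with 2.5 mM tranylcypromine and 1 = vehicle-only wells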
Target sequence (P33261 whole entry, looked up): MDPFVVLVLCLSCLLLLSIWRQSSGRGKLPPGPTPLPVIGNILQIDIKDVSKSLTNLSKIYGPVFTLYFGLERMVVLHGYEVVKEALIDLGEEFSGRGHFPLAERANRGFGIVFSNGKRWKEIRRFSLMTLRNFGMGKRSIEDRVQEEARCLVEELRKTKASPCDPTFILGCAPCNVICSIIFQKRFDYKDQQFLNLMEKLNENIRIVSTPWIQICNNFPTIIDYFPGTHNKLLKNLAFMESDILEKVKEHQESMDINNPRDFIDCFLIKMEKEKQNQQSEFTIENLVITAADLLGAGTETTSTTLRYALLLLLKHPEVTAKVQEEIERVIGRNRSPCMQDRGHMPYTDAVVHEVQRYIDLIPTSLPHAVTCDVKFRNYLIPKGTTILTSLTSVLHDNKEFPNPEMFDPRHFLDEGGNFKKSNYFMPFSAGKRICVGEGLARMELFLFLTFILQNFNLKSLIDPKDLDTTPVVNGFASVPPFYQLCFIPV
MRP resist rev = MRP-mediated drug resistance reversal. differential viability (reversal), % at 10 µM. 0.04% of 85,000 active. H69AR cells + 2 uM doxorubicin, CellTiter-Glo, 72 h;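 active means viability drop by adding the cancer drug above about 55%, with treated viability meeting a 40% cutoff, limit read from the data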;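 further: viability without doxorubicin minus viability with 2 µM doxorubicin for each compound; larger differential means the compound sensitizes cells more to doxorubicin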
CYP2C19 inhib = human CYP2C19 inhibition; P33261; CYP2C19 Supersomes, luciferin-H EGE luminescence, 30 min; inhibition, % at 5 µM; 21% of 96,000 active; AID 778;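 active means CYP2C19 inhibition above a set limit at 5 µM in the primary screen, cut at about 50% in these data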;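 further: plate controls were negative control wells for no effect and 2.5 mM tranylcypromine positive control for full effect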
CYP2C9 act = increases human cytochrome P450 2C9 activity; recombinant CYP2C9, luciferin-H conversion, luminescence; stronger effect = higher value; factor 1 = untreated enzyme, 0 = blocked; activation factor at 5 µM; 1.4% of 96,000 active; AID 1024;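 active means activation factor of 2 or more for CYP2C9 at a 5 µM dose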;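 further: 0 = sulfaphenazole-blocked wells and 1 = vehicle-only wells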
CYP2C9 inh = human CYP2C9 inhibition | inhibition, % at 5 µM | AID 777 | CYP2C9 Supersomes, luciferin-H conversion, luminescence | P11712 | 20% of 96,000 active;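 active means blocking of liver enzyme CYP2C9 beyond about 50% at 5 µM, limit read from the data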
Numbers without * were called inactive; nt = no result shown.

SMILES	MRP-1 activ	CYP2C19 act	MRP resist rev	CYP2C19 inhib	CYP2C9 act	CYP2C9 inh
Cc1nc(-c2ccccc2)sc1-c1nc(-c2ccncc2)ncc1S(=O)(=O)c1ccccc1	-5	0.1	nt	93*	0	96*
Fc1cccc(C2CC(c3cccc(Br)c3)Nc3nnnn32)c1 (stereo unspecified)	-1	0	-5	95*	0.1	95*
Cc1cc(C)cc(N2C(=O)C3C4C=CC(C4)C3C2=O)c1 (stereo unspecified)	-2	0.4	-9	63*	1.1	-6
O=C1NC(c2ccccc2)(C(F)(F)F)SC2=NCCCN12 (stereo unspecified)	-1	0.3	-11	68*	0.8	21
COc1cccc(/C=N/n2c(-c3ccco3)nc3ccccc3c2=O)c1OC	-1	nt	nt	nt	nt	nt
COc1ccc(C(=O)CC2OC(=O)c3c2ccc(OC)c3OC)cc1 (stereo unspecified)	-2	0.2	-3	80*	0.7	34
Cc1ccc(N2C(=O)C3ON(c4ccccc4)C(c4ccncc4)C3C2=O)c(C)c1 (stereo unspecified)	-1	0	2	100*	0	95*
CCCCCCCC1CC(CSc2ncn[nH]2)OC1=O (stereo unspecified)	10*	nt	9	nt	nt	nt
Cc1sc2ncnc(N3CCCCC3C)c2c1C (stereo unspecified)	-1	0.2	2	79*	0.5	47
C=CCOC(=O)C1CC=CCC1C(=O)Oc1ccc(F)cc1F (stereo unspecified)	-4	0.1	11	86*	0.3	69*
Cc1onc(-c2ccccc2Cl)c1C(=O)Nc1nn[nH]n1	0	0.9	-22	9	1	5
O=C(O)/C=C\C(=O)NC1CCCCC1	29*	nt	nt	nt	nt	nt
CC(C)CC(c1nnnn1C1CCCCC1)N1CCN(c2ncccn2)CC1 (stereo unspecified)	-2	0.1	16	88*	0	96*
Cc1ccnc(NC(=O)Nc2ccc(F)cc2)c1	0	0.8	-5	18	0.7	27
O=C1CCC(=O)N1c1ccc(CSc2nc3ccccc3[nH]2)cc1	-1	0.4	9	64*	0.4	62*
CC(=O)C(Sc1ccc2nnc(-c3ccc(F)cc3)n2n1)C(C)=O	-2	0.9	5	13	0.3	70*
O=C(C1=NNCC1c1ccc(Cl)cc1)C1CO1 (stereo unspecified)	-5	nt	nt	nt	nt	nt
CC1(C(=O)N(c2ccccc2)C(C(=O)NC2CCCC2)c2ccccn2)CC(=O)N=C2C=CC=CN21 (stereo unspecified)	1	1.3	-3	-27	1.3	-27
Cc1ccccc1C(=O)c1c[nH]c(C(=O)NCCCn2ccnc2)c1	-1	0.3	nt	67*	0.1	93*
COc1ccc2c(c1)Cc1sc(NC(C)=O)nc1-2	0	0.6	-4	37	0.7	33
Cc1ccc(Nc2c3c(nc4ncnn24)CCC3)cc1	-2	0.4	-3	60*	0.8	19
Cc1sc2ncnc(SCC(=O)N3CCC(c4noc5ccc(F)cc45)CC3)c2c1C	-2	0.4	19	65*	0.2	79*
Clc1ccc(-c2noc(CSc3nnc(-c4ccncc4)n3-c3ccccc3)n2)cc1	-3	0.3	-17	66*	0.3	72*
CS(=O)(=O)N1CCc2cc(S(=O)(=O)Nc3ccc4oc5c(c4c3)CCCC5)ccc21	-1	0	-27	96*	0.1	93*
COc1ccc(C(C[N+](=O)[O-])c2c(-c3ccccc3)cc3ccccn23)c(OC)c1 (stereo unspecified)	-3	0.6	nt	37	0.3	70*
SMILES	MRP-1 activ	CYP2C19 act	MRP resist rev	CYP2C19 inhib	CYP2C9 act	CYP2C9 inh
CCN(CC)S(=O)(=O)c1ccc2oc(C(=O)N3CCOCC3)c(C)c2c1	-2	1.1	nt	-11	0.9	7
O=S(=O)(c1cc(Cl)ccc1Br)N1CCCCC1	-3	0	7	96*	3.2*	-220
COc1ccc(Cl)cc1S(=O)(=O)n1cnc2ccccc21	-3	0.2	-27	78*	0.7	31
COc1cccc(C2=Nn3c(nnc3-c3ccccc3O)SC2)c1	-4	0.6	-18	43	0.3	69*
Cc1[nH]c2ccccc2c1/C=C/C(=O)c1ccccc1	-4	nt	nt	nt	nt	nt
CCN(CC)S(=O)(=O)c1cc(C(=O)OCC(=O)Nc2cccc(Br)c2)ccc1F	1	nt	nt	nt	nt	nt
COc1cc(NS(=O)(=O)c2ccc(N/C=C\C(=O)c3ccc(F)cc3)cc2)nc(OC)n1	-1	nt	nt	nt	nt	nt
Cc1ccc(C(C(=O)NC2CCCC2)N(C(=O)c2csnn2)C2CCCC2)o1 (stereo unspecified)	-2	0.4	15	64*	0.8	20
CCOC(=O)Cn1c(=NC(=O)c2ccc([N+](=O)[O-])s2)sc2ccccc21	-5	nt	nt	nt	nt	nt
O=C(COC(=O)C1(c2ccccc2F)CCCC1)NC1CCS(=O)(=O)C1 (stereo unspecified)	-1	0.9	8	12	1	5
COc1ccc2nc(Nc3sc4c(c3C(N)=O)CCCC4)sc2c1	-3	nt	nt	nt	nt	nt
C=CCn1c(SCC(=O)NCc2ccccc2)nnc1C1CCCCC1	-2	0.8	7	15	0.6	40
CCOc1ccc(N2CC(C(=O)NCCN3C(=O)S/C(=C\c4ccc(OC)c(OC)c4)C3=O)CC2=O)cc1 (stereo unspecified)	-3	nt	nt	nt	nt	nt
COc1cccc(-c2cc(C(=O)NCC3CCCO3)c3ccccc3n2)c1 (stereo unspecified)	-2	nt	nt	nt	nt	nt
O=C(CSc1ncn[nH]1)NC12CC3CC(CC(C3)C1)C2	5.1*	0.5	5	48	1	1
Cc1ccc(-c2nn(CC(=O)Nc3cccnc3)c(=O)c3ccccc23)cc1	-4	0.8	24	16	0.2	81*
COc1cccc(C(=O)CSc2nnnn2C2CCCCC2)c1	-1	0.6	nt	40	0.3	68*
CCn1nnc(NC(=O)C(C)Oc2ccc(Cl)cc2Cl)n1 (stereo unspecified)	-3	0.7	14	26	0.9	10
COC(=O)c1cc(C(=O)OCC(=O)N2c3ccccc3NC(=O)C2(C)C)cc([N+](=O)[O-])c1	-2	nt	nt	nt	nt	nt
Cn1c(=O)[nH]c(=O)c2c1nc(NCCCO)n2CCCc1ccccc1	-1	0.9	19	10	0.9	10
CCNC(=O)/C(C#N)=C/c1c(N2CCN(Cc3ccc4c(c3)OCO4)CC2)nc2c(C)cccn2c1=O	-2	nt	nt	nt	nt	nt
COc1ccc(C(C)=O)cc1CSc1nnc(Nc2ccccc2C)s1	6.0*	nt	nt	nt	nt	nt
N#Cc1nc(-c2ccccc2Cl)oc1NCc1ccco1	-1	0.4	-5	64*	0.2	83*
Cc1occc1C(=O)Nc1cccc(C(=O)O)c1	-2	0.3	nt	71*	0.6	41
O=C(CSc1ncc(-c2ccccc2)n1-c1ccccc1)NCc1ccco1	-3	0.5	-12	50*	0.3	74*
COc1ccc(NS(=O)(=O)c2cccc(NC(=O)CCS(=O)(=O)c3ccccc3)c2)cc1	-1	nt	nt	nt	nt	nt
CCSc1cc(C)nc2ncnn12	-1	0.9	6	10	0.7	28
